Measurements as given in PubChem BioAssay AID2235 (The Scripps Research Institute Molecular Screening Center, 2010).
Out of some 320,000 compounds screened, about 2,800 (0.88%) were called active.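 How the source made its calls: active means inhibition above the mean inhibition of all tested compounds plus 3 SD, computed separately for each screening campaign (cut at about 15% in these data); inactive means the rest.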 For the sample, actives were picked, then their nearest neighbours and some compounds at random.

What follows are molecules tested against Serine/threonine-protein phosphatase PP1-alpha catalytic subunit (Homo sapiens) (UniProt P62136) (assay: PP1-alpha phosphatase inhibitors, primary screen, counter-screen for PP5 inhibitor project, biochemical, fluorescence, OMFP substrate, single point (AID 2235)). Settings: purified PP1alpha, at 6.7 µM, stronger effect = higher value.
Sequence of Serine/threonine-protein phosphatase PP1-alpha catalytic subunit (Homo sapiens) (P62136 whole entry, looked up): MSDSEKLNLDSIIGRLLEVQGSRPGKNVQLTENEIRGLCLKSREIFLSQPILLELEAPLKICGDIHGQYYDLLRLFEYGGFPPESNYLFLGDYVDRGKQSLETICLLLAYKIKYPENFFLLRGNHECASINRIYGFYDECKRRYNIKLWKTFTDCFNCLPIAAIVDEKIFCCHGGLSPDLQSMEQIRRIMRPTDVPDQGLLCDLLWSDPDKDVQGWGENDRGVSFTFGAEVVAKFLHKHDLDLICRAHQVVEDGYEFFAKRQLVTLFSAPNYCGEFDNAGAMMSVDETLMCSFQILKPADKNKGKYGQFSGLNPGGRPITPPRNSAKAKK
For `COc1ccc(NC(=O)c2cc(-c3ccc(C)o3)nc3ccccc23)cc1`, the inhibition was -1.75% (inactive). For `CCN(CC)CCCNC(=O)CCc1ccccc1`, the inhibition was -3.5% (inactive). `Cc1ccc(C)c(Cn2nnc3c(=O)[nH]c(C(=O)Nc4ccc(F)cc4)nc32)c1` was tested, and the inhibition was 46.5% (active). For `O=C1N=C2SCCN2/C1=C\c1c(Cl)cccc1Cl`, the inhibition was 15.4% (active). For `O=C(NCc1ccc2c(c1)OCO2)C12CC3CC(CC(C3)C1)C2`, the inhibition was -3.56% (inactive). `CC(=O)Nc1ccc(NC(=O)CSc2nnc(COc3ccccc3C)n2CC2CCCO2)cc1` (centres undefined) was tested, and the inhibition was 16.9% (active). With `CCCn1nc(C(=O)Nc2ccc3nc(C)sc3c2)c2ccccc2c1=O` the inhibition was -3.9% (inactive). In the case of `O=C(COc1ccc(S(=O)(=O)NCc2ccccc2)cc1)N1CCOCC1`, the inhibition is reported as 0.87% (inactive). For `COc1ccc(-c2nn(-c3ccccc3)cc2/C=C\C(=O)Nc2ccc(C(=O)O)cc2)cc1`, the inhibition was 23.8% (active). `O=C(NNC(=O)c1cc2c(s1)CCCC2)c1ccccc1` was tested, and the inhibition was -3.37% (inactive). In the case of `CN=C(c1ccccc1)c1c(C)cccc1C`, the inhibition is reported as 2.55% (inactive). In the case of `CCCCn1c(N)c(N(CC(C)C)C(=O)c2cccc(S(=O)(=O)N3CC(C)OC(C)C3)c2)c(=O)[nH]c1=O` (centres undefined), the inhibition is reported as -0.35% (inactive). With `O=C1/C(=C/c2cccs2)CCC1C1CCCC1` (centres undefined) the inhibition was -2.41% (inactive). In the case of `Cc1ccc(S(=O)(=O)N2[C@@H](c3ccccc3F)C(C(=O)O)=CC[C@H]2c2ccc(Cl)cc2)cc1`, the inhibition is reported as 4.64% (inactive). `Cc1nccc(-c2ccc(-n3c(C)ccc3C)cc2)n1` was tested, and the inhibition was -1.67% (inactive). `O=C(c1ccccc1)N1N=C(c2ccccc2O)CC1c1ccc(Br)cc1` (centres undefined) was tested, and the inhibition was 6.46% (inactive). In the case of `COc1ccc(CN2CCNC(=O)C2CC(=O)NCc2cn[nH]c2-c2ccccc2)c(F)c1` (centres undefined), the inhibition is reported as 3.63% (inactive). With `CN1OC(COC(=O)c2ccc(Cl)cc2)CC1c1ccccc1` (centres undefined) the inhibition was 1.23% (inactive). For `CC1(C)CC(=O)C(N=Nc2ccc(S(=O)(=O)N3CCCCCC3)cc2)=C(O)C1`, the inhibition was -0.81% (inactive). In the case of `NS(=O)(=O)c1ccc(NC(=S)Nc2ccc(Br)c(Cl)c2)cc1`, the inhibition is reported as 0.34% (inactive). For `O=C(C1=C(O)C(=O)N(Cc2ccccc2)C1c1cccnc1)c1ccco1` (centres undefined), the inhibition was 0.59% (inactive). In the case of `CCCOc1ccc(C2c3c(oc4cc(C)c(C)cc4c3=O)C(=O)N2CCCN2CCOCC2)cc1` (centres undefined), the inhibition is reported as 3.82% (inactive). With `C/C(=N\NC(=O)CC(C)C)c1c(C(F)(F)F)[nH]n(-c2nc3ccccc3s2)c1=O` the inhibition was 4.43% (inactive). With `O=C(Nc1nnc(-c2ccco2)o1)c1ccc(S(=O)(=O)N2CCOCC2)cc1` the inhibition was 1.14% (inactive). With `O=c1cc(O)nc(SCc2ccccc2Cl)[nH]1` the inhibition was 3.47% (inactive). `CCc1ccc(CNC(=O)C2CCN(c3nnc(C)c4c(C)n(-c5ccc(C)cc5)nc34)CC2)cc1` was tested, and the inhibition was 16.5% (active). With `C=CCn1c(SCc2csc(C)n2)nc2scc(-c3ccc(C)o3)c2c1=O` the inhibition was -0.82% (inactive). In the case of `COc1cc(N2C(=O)CSC2=S)cc(OC)c1OC`, the inhibition is reported as -0.27% (inactive). With `N=c1c2c(-c3ccccc3)c(-c3ccccc3)n(Cc3ccccc3)c2ncn1CCCO` the inhibition was 7.81% (inactive). In the case of `COCCN(CCOC)S(=O)(=O)c1ccc(C(=O)Nc2nc3c(s2)CCc2ccccc2-3)cc1`, the inhibition is reported as 22.6% (active). For `CN1C(=O)/C(=C/c2ccc(C(=O)NC3CCCC3)cc2)Oc2ccccc21`, the inhibition was 1.1% (inactive). With `Cc1ccc2cc(CCNC(=O)c3c(-c4ccccc4Cl)noc3C)c(=O)[nH]c2c1` the inhibition was 57.5% (active). With `CC(C(=O)Nc1ccc(S(=O)(=O)N2CCCC2)cc1)N(C)Cc1ccc(F)cc1` (centres undefined) the inhibition was -3.95% (inactive). In the case of `Nn1c(SCc2ccccc2)nnc1C1CCCCC1`, the inhibition is reported as -2.09% (inactive). With `CC(C)c1cc(C(N)=O)c(NC(=O)c2cccc(COc3ccc(Br)cc3)c2)s1` the inhibition was 6.73% (inactive). In the case of `O=S(=O)(NN=C1CCCCCCC1)c1ccc(Br)cc1`, the inhibition is reported as -0.57% (inactive). `Cc1cc(C)nc(-n2ncc3c2CC(c2ccc(C(C)C)cc2)CC3=O)n1` (centres undefined) was tested, and the inhibition was 15.3% (active). For `Cc1ccc(NC(=O)CSc2nnc(-c3cnccn3)n2Cc2ccco2)cc1C`, the inhibition was 1.95% (inactive). With `O=C(O)c1cccc(NC(=O)c2cc(-c3cccc(Cl)c3)nc3ccccc23)c1` the inhibition was 8.21% (inactive). For `CCC(C)N(C(=O)COC(=O)c1nc(Cl)ccc1Cl)C1CCS(=O)(=O)C1` (centres undefined), the inhibition was -0.12% (inactive). In the case of `COc1ccc(Cn2nnc3c(=O)[nH]c(C4CCN(C(=O)c5ccccc5Cl)CC4)nc32)cc1`, the inhibition is reported as 1.01% (inactive). With `Cc1cccc(N(Cc2ccccc2)C(=O)c2ccccc2F)c1` the inhibition was 0.11% (inactive). `CCn1cc(CNC(=O)c2cc([N+](=O)[O-])c(C)c([N+](=O)[O-])c2)cn1` was tested, and the inhibition was -2.81% (inactive). In the case of `Cc1ccc(OCC(=O)N2CCN(S(=O)(=O)c3ccc(Cl)s3)CC2)cc1C`, the inhibition is reported as 2.28% (inactive). For `CCCNC(=O)c1ccc(N2CCC3(CC2)CC(c2cccc(Br)c2)=NO3)c(NC(=O)c2ccco2)c1`, the inhibition was 15.6% (active). `CCCc1ccc(OCC(=O)NNC(=S)NC(=O)c2ccco2)cc1` was tested, and the inhibition was 18.6% (active). With `CCS(=O)(=O)N1Cc2ccccc2CC1C(=O)Nc1nc2ccc(F)cc2s1` (centres undefined) the inhibition was 3.36% (inactive). With `CSc1ccccc1NC(=O)c1cc(C2CC2)on1` the inhibition was 0.1% (inactive). With `C=CCOc1cccc(C2C(C(=O)c3ccc(C)o3)=C(O)C(=O)N2c2nnc(C)s2)c1` (centres undefined) the inhibition was 2.22% (inactive). In the case of `CCCCN(CC)C(=O)c1ccccc1Oc1ccccc1`, the inhibition is reported as -1.38% (inactive). For `COc1ccc2nc(Nc3nc(-c4ccncc4)cs3)sc2c1`, the inhibition was 15.7% (active). For `CN1C(=O)/C(=C/c2ccco2)SC1=Nc1cccc(C(=O)O)c1`, the inhibition was -2.67% (inactive). With `Clc1ccccc1CSc1nnc(-c2ccco2)c(-c2ccco2)n1` the inhibition was 24.6% (active). With `C#CCOCCOCCOCCNc1nc(N2CCN(C(=O)[C@H](CCCCN)n3cc(CCC(=O)O)nn3)CC2)nc(N2CCN(C(=O)[C@H](CCCCN)n3cc(CC(C)O)nn3)CC2)n1` (some centres undefined) the inhibition was 5.96% (inactive). For `C=CCn1c(=NC(=O)c2cccs2)sc2cc(NC(C)=O)ccc21`, the inhibition was 14.5% (inactive). In the case of `Cc1cc(C)c(S(=O)(=O)NCC(c2ccc3c(c2)OCO3)N2CCOCC2)c(C)c1` (centres undefined), the inhibition is reported as -3.95% (inactive). For `CC(C)n1ncc2c(C(=O)Nc3ccc(CC#N)cc3)cc(C3CC3)nc21`, the inhibition was 0.77% (inactive). In the case of `O=C(/C=C/c1ccc(F)cc1)NCCNC(=O)/C=C/c1ccc(F)cc1`, the inhibition is reported as -0.56% (inactive). `O=C(Nc1ccc(C(=O)N2CCOCC2)cc1)Nc1cccc(C(F)(F)F)c1` was tested, and the inhibition was 0.27% (inactive). In the case of `CCOc1ccc2sc(NS(=O)(=O)c3ccc(N)cc3)nc2c1`, the inhibition is reported as 1.47% (inactive). For `O=C(CCCN1C(=O)/C(=C/c2ccccc2)SC1=S)Nc1ccc(O)cc1`, the inhibition was 1.67% (inactive). `COc1ccc(CCNC(=O)C2CC3Cn4c(nc5cc(C)c(C)cc54)C3N2C)cc1` (centres undefined) was tested, and the inhibition was -2.39% (inactive). In the case of `Cc1nnc(NC(=O)CCC(=O)N2CCC(C)CC2)s1`, the inhibition is reported as -0.54% (inactive). `CCOc1ccc(NC(=O)NNC(=O)c2ccc(Cl)cc2Cl)cc1` was tested, and the inhibition was 3.13% (inactive). With `O=C1c2cccc(OCC(=O)N3N=C(c4cccs4)CC3c3ccc(F)cc3)c2CCN1Cc1ccccc1` (centres undefined) the inhibition was 21% (active). In the case of `Cc1noc(/C=C/c2ccco2)c1S(=O)(=O)N1CCC(C(=O)N2CCc3ccccc32)CC1`, the inhibition is reported as 15.4% (active). In the case of `CCc1ccc(CNC(=O)C2CC(=O)N(CCc3ccc(C)cc3)C2)cc1` (centres undefined), the inhibition is reported as -3.41% (inactive). `CCN(CC)CCNC(=O)c1ccc(NC(=O)c2cc(-c3ccncc3)nc3ccccc23)cc1` was tested, and the inhibition was -7.72% (inactive). With `O=C(Nc1ccccc1N1CCN(C(=O)c2ccccc2)CC1)c1ccco1` the inhibition was 0.05% (inactive). With `Cc1onc(-c2ccccc2Cl)c1C(=O)N(Cc1ccc(N(C)C)cc1)C(C)C` the inhibition was 0.01% (inactive). `O=C(N/N=C/c1cc([N+](=O)[O-])ccc1O)/C(=C\c1cccs1)NC(=O)c1ccccc1` was tested, and the inhibition was 19.9% (active). For `Cc1nc2cccnc2nc1C`, the inhibition was 2.22% (inactive). In the case of `CC(=O)c1c(C)[nH]c(C(=O)OCC(=O)Nc2sc3c(c2C#N)CCCC3)c1C`, the inhibition is reported as 8.8% (inactive). In the case of `O=C(CSc1nnc(C2CC2)n1Cc1ccccc1)Nc1cccnc1Cl`, the inhibition is reported as 18% (active). In the case of `O=C(Nc1ccccc1F)c1ccc(S(=O)(=O)N2CCCCCC2)cc1`, the inhibition is reported as 0.94% (inactive). In the case of `COc1ccc(-c2ocnc2C(=O)Nc2ccc3c(c2)CCC3)cc1`, the inhibition is reported as -2.76% (inactive). For `O=C(NNC(=O)C(O)c1ccccc1)NC1CCCCC1` (centres undefined), the inhibition was -1.2% (inactive). For `c1ccc(-c2cc(-c3ccccc3)[nH]n2)cc1`, the inhibition was 2.76% (inactive). `CC(C)c1ccc(/C=C/C(=O)NNC(=O)c2cccnc2)cc1` was tested, and the inhibition was -4.56% (inactive). `COC(C[C@@H](O)C[C@@H](O)[C@H](C)OCc1ccccc1)OC` was tested, and the inhibition was 0.46% (inactive). `CCN(CC(=O)NCc1cccs1)C(=O)c1ccc(OC)c(S(=O)(=O)N2CCOCC2)c1` was tested, and the inhibition was -5.16% (inactive). For `C=C(Br)Cn1c(CCCC)nc2ccccc21`, the inhibition was -2.53% (inactive). With `CCNS(=O)(=O)c1ccc(NC(=O)Nc2cccc(C(F)(F)F)c2)cc1` the inhibition was 34.2% (active). For `COc1cccc(/C=N/Nc2cc(C)nc(-c3ccccc3O)n2)c1O`, the inhibition was 6.15% (inactive). With `N#Cc1c(Cl)nc(-c2cccnc2)nc1-c1ccccc1` the inhibition was -1.04% (inactive). In the case of `O=C(COC(=O)c1ccccc1Br)Nc1nnc(-c2ccccc2)o1`, the inhibition is reported as 13.9% (inactive). For `Cc1sc(NC(=O)C2C3CCC(O3)C2C(=O)O)c(C(=O)OC(C)C)c1-c1ccc(Cl)cc1` (centres undefined), the inhibition was 10.9% (inactive). For `CC1(C)O[C@@H]2[C@H](O1)[C@@H](CO)O[C@H]2n1c(N2CCCCC2)nc2c(N)ncnc21`, the inhibition was -3.13% (inactive). With `O=C(/C=C/c1ccco1)Nc1ccc(Oc2ccccc2)cc1` the inhibition was 3.61% (inactive).
